Laboratory results published in PubChem BioAssay.
Activity calls are given as the source filed them.

Tests used:
[1] = small molecules captured by biotinylated probe aFSTL3 – biochemical, small-molecule microarray, fluorescence 635/667, stem cell growth factor project, primary screen (AID 1064); details: higher = more signal;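 also: measures binding of the biotinylated anti-FSTL3 antibody to printed compounds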
[2] = binders from COS7 lysate, DM2A8 probe, primary screen, torsin A project, cell lysate, small-molecule microarray, fluorescence 635/667 (AID 1065); details: higher = more signal, COS7 lysate expressing mutant human TOR1A
[3] = small molecules captured by biotinylated probe aFGF2 – biochemical, small-molecule microarray, fluorescence 635/667, stem cell growth factor project, primary screen (AID 1067); details: higher = more signal;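 also: measures binding of biotinylated aFGF2 protein to printed compounds on slides; z-score merges feature fluorescence and signal-to-noise across triplicate slides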
[4] = small molecules captured by biotinylated probe aFGF10 – biochemical, small-molecule microarray, fluorescence 635/667, stem cell growth factor project, primary screen (AID 1071); details: higher = more signal;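 also: score merges 667 nm spot intensity and signal to noise from triplicate slides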
[5] = target: Neurogenic locus notch homolog protein 2 (Homo sapiens) (UniProt Q04721); test: small molecules binding Notch2 protein – biochemical, small-molecule microarray, 635 nm fluorescence, stem cell growth factors, primary screen (AID 1073); details: higher = more signal
Neurogenic locus notch homolog protein 2 (Homo sapiens), sequence (Q04721 whole entry, looked up, canonical isoform): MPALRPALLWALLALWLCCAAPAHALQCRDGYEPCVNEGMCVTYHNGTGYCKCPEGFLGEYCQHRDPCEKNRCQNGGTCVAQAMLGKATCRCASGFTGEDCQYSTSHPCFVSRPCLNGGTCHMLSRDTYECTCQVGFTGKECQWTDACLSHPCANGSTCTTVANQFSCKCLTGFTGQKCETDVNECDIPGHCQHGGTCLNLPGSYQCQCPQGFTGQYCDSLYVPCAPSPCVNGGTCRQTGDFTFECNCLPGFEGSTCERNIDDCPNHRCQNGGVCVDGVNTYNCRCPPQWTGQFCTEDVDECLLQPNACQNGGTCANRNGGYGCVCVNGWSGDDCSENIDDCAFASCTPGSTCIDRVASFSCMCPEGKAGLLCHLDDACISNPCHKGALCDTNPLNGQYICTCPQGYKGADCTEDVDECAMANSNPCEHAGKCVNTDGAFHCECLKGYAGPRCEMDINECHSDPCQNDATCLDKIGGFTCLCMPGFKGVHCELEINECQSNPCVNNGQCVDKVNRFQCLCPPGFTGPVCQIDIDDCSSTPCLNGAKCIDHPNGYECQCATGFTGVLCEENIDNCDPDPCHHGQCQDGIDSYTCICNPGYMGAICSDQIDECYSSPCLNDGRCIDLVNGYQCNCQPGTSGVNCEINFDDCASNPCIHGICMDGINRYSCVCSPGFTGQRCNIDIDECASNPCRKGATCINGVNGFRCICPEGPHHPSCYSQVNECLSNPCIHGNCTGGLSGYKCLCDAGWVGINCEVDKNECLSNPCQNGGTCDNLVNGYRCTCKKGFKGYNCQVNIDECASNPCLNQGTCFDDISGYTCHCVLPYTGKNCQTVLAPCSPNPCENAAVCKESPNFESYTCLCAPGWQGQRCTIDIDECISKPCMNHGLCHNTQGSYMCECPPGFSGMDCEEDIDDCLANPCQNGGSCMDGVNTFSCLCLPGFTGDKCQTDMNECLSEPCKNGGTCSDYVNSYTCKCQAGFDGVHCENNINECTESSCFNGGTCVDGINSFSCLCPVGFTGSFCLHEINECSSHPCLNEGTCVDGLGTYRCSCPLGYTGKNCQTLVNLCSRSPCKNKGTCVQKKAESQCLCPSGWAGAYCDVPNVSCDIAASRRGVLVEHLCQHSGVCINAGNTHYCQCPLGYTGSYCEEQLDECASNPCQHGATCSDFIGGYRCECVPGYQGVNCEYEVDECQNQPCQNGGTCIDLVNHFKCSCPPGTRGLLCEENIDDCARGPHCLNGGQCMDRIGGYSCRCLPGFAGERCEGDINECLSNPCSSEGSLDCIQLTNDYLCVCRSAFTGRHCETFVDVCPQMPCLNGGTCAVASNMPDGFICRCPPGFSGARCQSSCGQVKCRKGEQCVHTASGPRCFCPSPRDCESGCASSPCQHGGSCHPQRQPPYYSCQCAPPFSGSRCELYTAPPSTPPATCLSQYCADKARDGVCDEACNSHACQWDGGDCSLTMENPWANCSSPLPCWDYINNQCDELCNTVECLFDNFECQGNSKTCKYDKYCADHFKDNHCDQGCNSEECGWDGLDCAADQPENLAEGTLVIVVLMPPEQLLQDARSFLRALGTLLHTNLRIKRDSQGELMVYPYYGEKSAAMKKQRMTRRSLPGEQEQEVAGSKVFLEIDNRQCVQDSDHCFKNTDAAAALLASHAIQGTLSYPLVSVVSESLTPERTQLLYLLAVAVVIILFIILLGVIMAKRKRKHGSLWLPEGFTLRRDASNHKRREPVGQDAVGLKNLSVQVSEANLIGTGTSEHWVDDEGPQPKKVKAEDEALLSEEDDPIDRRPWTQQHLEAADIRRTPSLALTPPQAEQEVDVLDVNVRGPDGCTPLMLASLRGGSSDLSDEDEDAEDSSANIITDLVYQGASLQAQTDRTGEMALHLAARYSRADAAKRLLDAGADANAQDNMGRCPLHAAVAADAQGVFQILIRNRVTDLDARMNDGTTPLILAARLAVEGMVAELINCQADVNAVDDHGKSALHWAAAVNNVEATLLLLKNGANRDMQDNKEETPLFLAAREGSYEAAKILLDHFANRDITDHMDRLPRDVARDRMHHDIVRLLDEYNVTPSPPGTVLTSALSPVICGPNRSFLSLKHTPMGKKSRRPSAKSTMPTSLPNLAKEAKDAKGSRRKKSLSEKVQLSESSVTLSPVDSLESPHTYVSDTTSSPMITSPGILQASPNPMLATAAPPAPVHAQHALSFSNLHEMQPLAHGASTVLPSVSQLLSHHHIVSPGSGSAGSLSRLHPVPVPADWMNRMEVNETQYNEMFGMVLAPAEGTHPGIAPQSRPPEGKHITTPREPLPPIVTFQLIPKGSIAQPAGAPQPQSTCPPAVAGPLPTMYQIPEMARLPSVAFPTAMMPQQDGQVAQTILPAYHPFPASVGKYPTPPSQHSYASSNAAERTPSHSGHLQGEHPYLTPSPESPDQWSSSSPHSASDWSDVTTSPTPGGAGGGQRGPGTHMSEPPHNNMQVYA

[6] = target: Pro-neuregulin-1, membrane-bound isoform (Homo sapiens) (UniProt Q02297); test: small molecules binding neuregulin-1 protein – biochemical, small-molecule microarray, fluorescence 635/667, psychiatric disease protein project, primary screen (AID 1075); details: NRG1 binding, 635 nm fluorescence, higher = more signal;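 also: score combines 667 nm spot fluorescence with signal to noise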
Pro-neuregulin-1, membrane-bound isoform (Homo sapiens), sequence (Q02297 whole entry, looked up, the tested form may be a part, canonical isoform): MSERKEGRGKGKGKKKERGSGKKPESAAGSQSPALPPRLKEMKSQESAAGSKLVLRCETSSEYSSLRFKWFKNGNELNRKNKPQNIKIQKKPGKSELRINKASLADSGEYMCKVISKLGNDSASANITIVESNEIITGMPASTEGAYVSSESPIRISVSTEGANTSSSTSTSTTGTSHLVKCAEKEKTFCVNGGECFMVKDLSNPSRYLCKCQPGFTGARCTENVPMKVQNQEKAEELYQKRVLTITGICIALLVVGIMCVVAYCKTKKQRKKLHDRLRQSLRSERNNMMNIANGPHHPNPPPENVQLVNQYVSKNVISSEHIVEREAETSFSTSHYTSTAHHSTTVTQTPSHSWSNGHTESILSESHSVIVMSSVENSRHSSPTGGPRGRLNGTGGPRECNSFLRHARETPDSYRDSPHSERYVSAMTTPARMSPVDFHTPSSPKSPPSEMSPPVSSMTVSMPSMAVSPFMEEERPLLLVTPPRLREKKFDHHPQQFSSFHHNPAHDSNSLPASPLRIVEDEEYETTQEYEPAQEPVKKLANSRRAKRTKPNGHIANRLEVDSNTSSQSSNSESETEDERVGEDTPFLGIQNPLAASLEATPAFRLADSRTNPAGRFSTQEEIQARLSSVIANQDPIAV

[7] = test system: Neuregulin-1 EGF-like domain; test: small molecules binding NRG1 EGF domain – biochemical, small-molecule microarray, 635 nm fluorescence, primary screen (AID 1081); details: higher = more signal;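 also: binding of the protein to compounds printed on small-molecule microarray slides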
[8] = FRG1 expression reporter modulators in myotubes – cell-based, C2C12 myotubes, firefly/Renilla luciferase, luminescence, FRG1 inhibition for FSHD, primary screen (AID 1084); details: FRG1 promoter luciferase, higher = more signal, called active from +8 up or from −8 down
[9] = small molecules captured by biotinylated probe aFST – biochemical, small-molecule microarray, fluorescence 635/667, stem cell growth factor project, primary screen (AID 1086); details: higher = more signal;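 also: score merges 667 nm fluorescence with signal-to-noise of each printed compound spot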
[10] = binders of probe aHhip on microarray, primary screen, stem cell growth factor project, biochemical, small-molecule microarray, fluorescence 635/667 (AID 1087); details: higher = more signal;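 also: score merges spot fluorescence at 667nm with spot signal to noise ratio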
[11] = test system: PRMT1 (protein arginine N-methyltransferase 1); test: small molecules binding arginine methyltransferase PRMT1 – biochemical, small-molecule microarray, 635 nm fluorescence, primary screen (AID 1088); details: higher = more signal;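 also: binding of Prmt1 protein to compounds spotted on small-molecule microarray slides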
[12] = growth effects on S. cerevisiae YJM789 – YJM789 clinical isolate, OD600, 24 h, basal, primary screen (AID 1089); details: higher = more signal, called active from +8 up or from −8 down;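 also: growth of clinical yeast isolate S. cerevisiae YJM 789 seeded 1000 cells per well; test concentration not given here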
[13] = S. pombe growth modifiers, basal conditions – strain 972, OD600, 24 h, no modulator, primary screen (AID 1090);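 also: basal condition with compound alone and no growth modifier present; test concentration not given here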; details: S. pombe 972 growth, higher = more signal, called active from +8 up or from −8 down
[14] = budding yeast growth modifiers under rapamycin – strain BY4716, OD600, 96 h, primary screen (AID 1091); also: test concentration not given here; details: S. cerevisiae BY4716 + rapamycin, higher = more signal, called active from +8 up or from −8 down
[15] = target: Torsin-1A-interacting protein 2 (Homo sapiens) (UniProt Q8NFQ8); test: small molecules binding lysate-expressed LULL1 – cell lysate, human LULL1 lysate, 635/667 nm fluorescence, primary screen (AID 1092); details: small-molecule microarray, hLULL1 lysate binding, 635 nm fluorescence; higher = more signal;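 also: probe is lysate of COS7 cells overexpressing human LULL1; score merges per-feature 667 nm fluorescence with signal-to-noise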
Torsin-1A-interacting protein 2 (Homo sapiens), sequence (Q8NFQ8 whole entry, looked up): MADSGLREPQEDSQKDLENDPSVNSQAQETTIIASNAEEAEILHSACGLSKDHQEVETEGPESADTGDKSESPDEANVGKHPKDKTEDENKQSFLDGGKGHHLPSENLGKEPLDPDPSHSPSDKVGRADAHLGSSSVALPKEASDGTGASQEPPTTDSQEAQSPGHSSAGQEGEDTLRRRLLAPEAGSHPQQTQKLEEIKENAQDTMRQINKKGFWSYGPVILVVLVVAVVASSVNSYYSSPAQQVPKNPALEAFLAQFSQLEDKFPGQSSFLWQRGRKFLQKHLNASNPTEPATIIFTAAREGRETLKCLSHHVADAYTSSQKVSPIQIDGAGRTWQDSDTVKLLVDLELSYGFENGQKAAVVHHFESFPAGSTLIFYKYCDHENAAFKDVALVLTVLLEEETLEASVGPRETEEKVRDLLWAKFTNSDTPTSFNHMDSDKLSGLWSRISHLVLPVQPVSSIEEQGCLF

[16] = optical density change of DRC41 E. coli – strain DRC41, OD650, 24 h, E. coli filamentation project, primary screen (AID 1093);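 also: MC1000 strain lacking acrAB efflux and sulA so SOS filamentation is blocked; test concentration not given here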; details: E. coli DRC41 growth, higher = more signal, called active from +8 up or from −8 down
[17] = probe aLefty2 binding to arrayed compounds – biochemical, biotinylated probe, 635/667 nm fluorescence, primary screen (AID 1094); details: small-molecule microarray, higher = more signal;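 also: score merges spot fluorescence near 667 nm with spot signal-to-noise ratio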
[18] = test system: Noggin (protein binding on small-molecule microarray); test: small molecules binding Noggin protein – biochemical, 635/667 nm fluorescence, primary screen (AID 1095); details: 635 nm fluorescence, higher = more signal;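 also: score merges 667 nm feature fluorescence with signal to noise over triplicate slides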
[19] = target: Neurogenic locus notch homolog protein 3 (Homo sapiens) (UniProt Q9UM47); test: small molecules binding NOTCH3 protein – biochemical, 635/667 nm fluorescence, primary screen (AID 1096); details: small-molecule microarray, 635 nm fluorescence, higher = more signal
[20] = probe aEGFR binding to arrayed compounds – biochemical, biotinylated probe, 635/667 nm fluorescence, primary screen (AID 1097); details: small-molecule microarray, higher = more signal;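 also: probe is a biotinylated anti-EGFR antibody binding compounds printed on slides; score combines fluorescence near 667 nm and signal to noise of each spot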

| Compound | composite z-score [1] | composite z-score [2] | composite z-score [3] | composite z-score [4] | composite z-score [5] | composite z-score [6] | composite z-score [7] | z-score [8] | composite z-score [9] | composite z-score [10] | composite z-score [11] | z-score [12] | z-score [13] | z-score [14] | composite z-score [15] | z-score [16] | composite z-score [17] | composite z-score [18] | composite z-score [19] | composite z-score [20] |
| --- | --- | --- | --- | --- | --- | --- | --- | --- | --- | --- | --- | --- | --- | --- | --- | --- | --- | --- | --- | --- |
| CCN(CC)c1ccc(N2CC=CC34O[C@@H]5C=CCOC(=O)[C@@H]5[C@H]3C(=O)N(C(C)CO)[C@@H]4C2=O)cc1 (stereo not given in full) | 0.652 | -0.893 | -0.171 | -0.784 | -1.58 | 0.392 | 0.344 | 0.403 (inactive) | -0.278 | -0.0296 | -1.48 | -0.185 (inactive) | -1.4 (inactive) | -0.8 (inactive) | -0.151 | 1.7 (inactive) | -0.0592 | -1.39 | -0.894 | -0.252 |
| COCCOC(=O)N1C(=O)[C@@]2(c3cc(C#CC4(O)CCCCCC4)ccc31)[C@H](C(=O)NC[C@H](O)c1ccccc1)[C@H]1C(=O)O[C@H](c3ccccc3)[C@H](c3ccccc3)N1[C@@H]2c1ccccc1OCCO | -0.0213 | 0.621 | -0.0628 | 0.695 | 1.03 | 1.29 | 1.23 | 0.153 (inactive) | 0.627 | 0.0044 | 1.55 | 2.64 (inactive) | 0.623 (inactive) | 6.84 (inactive) | 2.69 | 1.97 (inactive) | 0.101 | 1.3 | 1.04 | 0.0343 |
| CO[C@H]1O[C@H](CO)[C@@H](OC(=O)Nc2ccccc2)[C@H](OC(=O)Nc2ccc3c(c2)OCO3)[C@H]1OC(=O)Nc1ccc2c(c1)OCO2 | 0.381 | 0.45 | 0.128 | 0.7 | 1.29 | 1.61 | 1.23 | 4.5 (inactive) | 0.29 | -0.175 | 1.56 | 0.648 (inactive) | 0.494 (inactive) | 2.28 (inactive) | 2.8 | 2.75 (inactive) | 0.0789 | 0.128 | 1.06 | -0.0527 |
| C=C(COC)C(=O)CC[C@@H](OC(=O)c1ccccc1-c1ccccc1C(=O)O)c1cccc(OCCO)c1 | -0.124 | 0.098 | -0.14 | 0.457 | -0.66 | 0.691 | 0.137 | 0.658 (inactive) | -0.0665 | -0.0645 | 0.437 | 0.586 (inactive) | -1.51 (inactive) | -0.409 (inactive) | 0.132 | 0.826 (inactive) | -0.183 | 0.518 | -0.338 | -0.173 |
| C#CCN1C(C(=O)OCC)OC[C@H]1c1ccccc1 (stereo not given in full) | -0.551 | 2.59 | -0.128 | 0.389 | 0.678 | 0.0354 | -0.143 | -1.77 (inactive) | -0.0006 | -0.492 | 0.52 | -1.51 (inactive) | -2.08 (inactive) | -1.95 (inactive) | 3.77 | 1.92 (inactive) | -0.205 | 0.671 | 0.804 | -0.109 |
| CC(C)(C)OC(=O)CC[C@@]12N=C(c3ccc(OCCCO)cc3)O[C@@H]1c1ccccc1N(Cc1ccccc1)C2=O | 0.96 | 0.842 | -0.0481 | -0.422 | 0.246 | 0.778 | 1.21 | -3.31 (inactive) | 0.439 | -0.0645 | 1.32 | 0.0492 (inactive) | -1.2 (inactive) | 3.98 (inactive) | 3.26 | 1.55 (inactive) | 0.0622 | 0.753 | 1.05 | -0.0497 |
| CC(C)C(=C=CC[C@H](O)c1ccc(OCCO)cc1)C[C@H](O)COCc1ccccc1 | -0.254 | 1.75 | -0.128 | 0.411 | -0.438 | 0.639 | 1.09 | -1.37 (inactive) | -0.0173 | -0.0994 | 1.23 | 1.09 (inactive) | -2.45 (inactive) | -0.668 (inactive) | 1.76 | 0.775 (inactive) | -0.119 | 1.51 | 0.229 | -0.166 |
| C=C(COC)C(=O)CC[C@H](OC(=O)c1cccnc1)c1cccc(OCCO)c1 | 0.822 | 1.9 | 0.119 | 0.833 | -0.381 | -0.318 | 0.0423 | 0.0417 (inactive) | 0.331 | 0.503 | 1.36 | 1.25 (inactive) | -0.231 (inactive) | 1.56 (inactive) | 0.241 | 1.18 (inactive) | 0.649 | 1.29 | 0.176 | 0.431 |
| C=CCNC(=O)[C@@H]1[C@H]2C(=O)O[C@H](c3ccccc3)[C@H](c3ccccc3)N2[C@H](c2ccc(O)cc2)[C@@]12C(=O)Nc1ccc(C#Cc3ccc(OC)cc3)cc12 | -0.112 | 0.712 | 0.0356 | 0.69 | 1.46 | 0.489 | 1.16 | 0.606 (inactive) | 0.496 | -0.0672 | 1.54 | -0.147 (inactive) | -1.67 (inactive) | 2.97 (inactive) | 1.96 | 2.8 (inactive) | 0.0005 | 0.436 | 1.14 | -0.0019 |
| O=C1N(CCS(=O)(=O)c2ccccc2)Cc2ccccc2[C@@H]2OC(c3ccc(OCCCO)cc3)=N[C@]12Cc1ccccc1 | 1.02 | 0.397 | 0.196 | 0.849 | 1.5 | 1.84 | 1.39 | -2.88 (inactive) | 0.843 | -0.338 | 1.53 | 2.44 (inactive) | 1.46 (inactive) | 9.7 (active) | 3.4 | 0.552 (inactive) | 0.657 | 1.1 | 1.01 | 0.442 |
